Test systems include SK-MEL-2 melanoma; EKVX NSCLC; SN12C renal; UO-31 renal; TK-10 renal; ACHN renal; CAKI-1 renal; A498 renal; CCRF-CEM leukemia; MOLT-4 leukemia; SR leukemia; RPMI-8226 leukemia; OVCAR-8 ovarian; OVCAR-5 ovarian; OVCAR-4 ovarian; SK-OV-3 ovarian; IGROV1 ovarian; OVCAR-3 ovarian; HS 578T breast; NCI/ADR-RES ovarian.
What all share (test): NCI-60 one-dose screen, 48 h (100 = growth as untreated, 0 = no growth, -100 = all killed)
Details in all cases: 10 µM unless noted

This is part of a sample that, as a whole, favours compounds with a hit. Of some 83,000 tested, about 20% had one in any assay.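 Each cell line was grown in a 96-well plate and treated with one concentration of compound for 48 hours. Values below 10 were considered active.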 Unmarked numbers belong to inactive results. The source made the active and inactive calls.

For `O=C(N/N=C/c1c(Cl)cccc1Cl)c1cccnc1Nc1cccc(C(F)(F)F)c1`, the growth in the experiment with SK-MEL-2 melanoma is -6.91% (active); with EKVX NSCLC, 17.6%; with SN12C renal, 42.6%; in the experiment with UO-31 renal, 29.8%; in the experiment with TK-10 renal, 35.6%; in the experiment on ACHN renal it was 29.6%. In addition, the growth in the experiment on CAKI-1 renal is 60.1%; in the experiment on A498 renal, 65.6%; in the experiment on CCRF-CEM leukemia, 18.9%; in the experiment with MOLT-4 leukemia it was 31.7%; with SR leukemia, 54.5%; in the experiment on RPMI-8226 leukemia it was 3.23% (active). The growth with OVCAR-8 ovarian was 49.4%; in the experiment on OVCAR-5 ovarian, 53.4%; in the experiment with OVCAR-4 ovarian it was 25.1%; with SK-OV-3 ovarian it was 27%; in the experiment on IGROV1 ovarian it was 31.8%; with OVCAR-3 ovarian it was 46.8%. Further, the results for the growth in the experiment with HS 578T breast and in the experiment on NCI/ADR-RES ovarian were 112% and 31%, respectively.

Turning to `COc1cc2c(cc1OCCCN1CCN(CCCOc3cc4c(cc3OC)C(=O)N3CCC[C@H]3C=N4)CC1)C=CC(C)(C)O2`, the growth was -77% (active) in the experiment on SK-MEL-2 melanoma; -100% (active) with EKVX NSCLC; -65.7% (active) with SN12C renal; -58.8% (active) with UO-31 renal; -83.6% (active) in the experiment with TK-10 renal; 4.25% (active) in the experiment with ACHN renal. Further, the growth was -71% (active) in the experiment on CAKI-1 renal; -100% (active) with A498 renal; -48.6% (active) in the experiment on CCRF-CEM leukemia; -12.8% (active) with MOLT-4 leukemia; -58.3% (active) in the experiment with SR leukemia; -8.49% (active) in the experiment on RPMI-8226 leukemia. Further, the growth in the experiment on OVCAR-8 ovarian was -56.7% (active); in the experiment with OVCAR-5 ovarian it was -80.7% (active); in the experiment with OVCAR-4 ovarian it was -71.2% (active); in the experiment on SK-OV-3 ovarian it was -83.9% (active); with IGROV1 ovarian, -89.1% (active); with OVCAR-3 ovarian, -75.6% (active). Further, the growth with HS 578T breast is -77.9% (active); in the experiment on NCI/ADR-RES ovarian, 32.6%.

As for `Cc1cn(-c2cc(NC(=O)c3cccc(C#Cc4cccc5[nH]nc(N)c45)c3)cc(C(F)(F)F)c2)cn1`, the growth is 22.5% in the experiment with SK-MEL-2 melanoma; 56.7% in the experiment with EKVX NSCLC; 29.9% in the experiment on SN12C renal; 9.11% (active) in the experiment on UO-31 renal; 78.8% with TK-10 renal; 21.5% in the experiment with ACHN renal. The growth in the experiment on CAKI-1 renal was 75.7%; in the experiment with A498 renal it was 35.1%; in the experiment with CCRF-CEM leukemia, 15%; in the experiment on MOLT-4 leukemia, 20.7%; in the experiment on SR leukemia, 28.3%; in the experiment with RPMI-8226 leukemia it was 13.8%. In addition, the growth was 28.5% in the experiment with OVCAR-8 ovarian; 28.8% in the experiment with OVCAR-5 ovarian; 45.6% in the experiment with OVCAR-4 ovarian; 99.4% in the experiment on SK-OV-3 ovarian; 15.4% in the experiment on IGROV1 ovarian; 75.3% in the experiment on OVCAR-3 ovarian. The growth in the experiment with HS 578T breast is 31.4%; with NCI/ADR-RES ovarian, 67.1%.

For `CCSc1nc2scc(C)c2c(=O)[nH]1`, the growth in the experiment with SK-MEL-2 melanoma was 105%; with EKVX NSCLC, 97.7%; with SN12C renal, 99.4%; in the experiment with UO-31 renal, 88.6%; in the experiment on TK-10 renal, 110%; in the experiment on ACHN renal it was 101%. Besides, the growth in the experiment on CAKI-1 renal was 92.3%; in the experiment with A498 renal, 89.7%; in the experiment on CCRF-CEM leukemia, 99.2%; with MOLT-4 leukemia, 96%; in the experiment on SR leukemia it was 101%; in the experiment on RPMI-8226 leukemia it was 101%. For the same compound, the growth in the experiment on OVCAR-8 ovarian is 99.3%; in the experiment with OVCAR-5 ovarian, 99.8%; with OVCAR-4 ovarian, 96.7%; in the experiment on SK-OV-3 ovarian it was 98.5%; with IGROV1 ovarian it was 102%; with OVCAR-3 ovarian, 107%. For the same compound, the growth is 95.5% in the experiment on HS 578T breast and 102% in the experiment with NCI/ADR-RES ovarian.

For `N=C(N)c1ccc(-c2ccc(-c3ccc(Cl)cc3Cl)s2)cc1`, the growth with SK-MEL-2 melanoma was 104%; in the experiment on EKVX NSCLC, 63.5%; in the experiment with SN12C renal, 16%; with UO-31 renal, 21.8%; in the experiment with TK-10 renal, 110%; in the experiment with ACHN renal it was -28% (active). The growth with CAKI-1 renal is -67.3% (active); in the experiment on A498 renal it was 86.3%; in the experiment with CCRF-CEM leukemia, -3.15% (active); in the experiment on MOLT-4 leukemia, -24.3% (active); in the experiment with SR leukemia, 4.31% (active); in the experiment with RPMI-8226 leukemia it was -24.4% (active). The growth in the experiment with OVCAR-8 ovarian was -21.3% (active); in the experiment with OVCAR-5 ovarian, 38.6%; with OVCAR-4 ovarian, -16.2% (active); with SK-OV-3 ovarian it was 88%; in the experiment with IGROV1 ovarian it was -37.5% (active); in the experiment on OVCAR-3 ovarian, -16.4% (active). Further, the results for the growth in the experiment with HS 578T breast and in the experiment on NCI/ADR-RES ovarian were 71.6% and 77.5%, respectively.

Take `O=C(/C=C(/C=C/c1ccc2[nH]ccc2c1)OB(F)F)/C=C/c1ccc2[nH]ccc2c1`: the growth in the experiment on SK-MEL-2 melanoma is 25.8%; in the experiment on EKVX NSCLC it was 4.65% (active); in the experiment with SN12C renal, 10%; in the experiment on UO-31 renal, 2.63% (active); in the experiment with TK-10 renal, 5.77% (active); in the experiment on ACHN renal, -22.4% (active). Also, the growth in the experiment with CAKI-1 renal was -14.5% (active); in the experiment with A498 renal it was 32.5%; in the experiment on CCRF-CEM leukemia, -19.9% (active); in the experiment on MOLT-4 leukemia, -4.43% (active); in the experiment with SR leukemia, 2.78% (active); in the experiment on RPMI-8226 leukemia it was -31.2% (active). Also, the growth in the experiment with OVCAR-8 ovarian is -29.9% (active); in the experiment with OVCAR-5 ovarian, 15.4%; with OVCAR-4 ovarian, 2.28% (active); in the experiment with SK-OV-3 ovarian it was 13.6%; with IGROV1 ovarian, 5.09% (active); in the experiment on OVCAR-3 ovarian, -16.2% (active). The growth was 31.4% in the experiment on HS 578T breast and 14.3% with NCI/ADR-RES ovarian.

Consider `CCOC(=O)c1nn(-c2ccc(S(N)(=O)=O)cc2)c2nc(C)cc(=O)n12`, for which the growth is 109% in the experiment with SK-MEL-2 melanoma; 104% in the experiment on EKVX NSCLC; 96.7% with SN12C renal; 86.1% with UO-31 renal; 94.7% in the experiment on TK-10 renal; 108% with ACHN renal. The growth is 90.8% in the experiment with CAKI-1 renal; 88.3% in the experiment on A498 renal; 105% in the experiment with CCRF-CEM leukemia; 119% in the experiment with MOLT-4 leukemia; 104% in the experiment on SR leukemia; 103% in the experiment on RPMI-8226 leukemia. Also, the growth with OVCAR-8 ovarian was 105%; in the experiment on OVCAR-5 ovarian it was 117%; in the experiment with OVCAR-4 ovarian, 102%; with SK-OV-3 ovarian, 105%; with IGROV1 ovarian it was 98.7%; in the experiment on OVCAR-3 ovarian, 110%. The growth with HS 578T breast and in the experiment on NCI/ADR-RES ovarian was 103% each time.

Regarding `Ic1ccc(OCCCCn2ccnc2)cc1`, the growth in the experiment on SK-MEL-2 melanoma is 80.7%; in the experiment with EKVX NSCLC it was 62.1%; with SN12C renal, 76.6%; in the experiment with UO-31 renal, 63.8%; in the experiment on TK-10 renal, 45.3%; in the experiment on ACHN renal, 59.4%. Further, the growth in the experiment with CAKI-1 renal is 70%; in the experiment with A498 renal, 36.2%; in the experiment on CCRF-CEM leukemia it was 55.1%; with MOLT-4 leukemia it was 82.2%; in the experiment on SR leukemia it was 45.1%; in the experiment with RPMI-8226 leukemia, 73.5%. Also, the growth with OVCAR-8 ovarian was 95.5%; with OVCAR-5 ovarian, 64.4%; in the experiment with OVCAR-4 ovarian, 44.7%; with SK-OV-3 ovarian it was 80.9%; with IGROV1 ovarian, 71.9%; in the experiment with OVCAR-3 ovarian, 39.2%. Moreover, the figures for the growth with HS 578T breast and with NCI/ADR-RES ovarian were 90.2% and 90.7%, respectively.

The values are drawn from PubChem BioAssay (NCI).
